# T cruzi growth-1: T. cruzi intracellular proliferation inhibitors, primary screen, cell-based, beta-gal Tulahuen parasites, NIH3T3 host, luminescence; inhibition, % at 8.34 µM; T. cruzi beta-gal in NIH3T3, GalScreen luminescence, 90 h; 77,000 tested, 5.9% active;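 active = mean inhibition above about 93%, with at least 55% of replicates each passing it, limit read from the data, passing the limit was not always enough; inconclusive = only one of those two conditions holds; inactive = neither condition holds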
# Pf Dd2 growth: P. falciparum Dd2 growth inhibitors, primary screen, SYBR Green fluorescence, single dose replicates; 72 h; active compounds read low; activity change, % at 10 µM; 94,000 tested, 2.3% active; AID 1159554, 2015; in the data active = activity change below about -80%; inconclusive = no clear call, values can overlap the other calls
# C diff growth: C. difficile growth inhibitors, primary screen, HTS; Clostridium difficile clinical isolate growth, OD600, 24 h; active compounds read low; 86,000 tested, 0.25% active; growth activity, negative = inhibition, % at 16 µg/mL (by protocol);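 active = mean growth activity at or below -80% and every replicate also at or below -80%; inconclusive = mean at or below -80% but some replicate above -80%; inactive = mean growth activity above -80%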;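 also: 0% = DMSO wells and -100% = levofloxacin 16 µg/mL wells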
# T cruzi growth-2: T. cruzi intracellular proliferation inhibitors, confirmation, cell-based, NIH3T3 host, beta-gal parasite, luminescence, cherry-pick. shares compounds with T cruzi growth-1. 5,600 tested, 72% active. inhibition, % at 8.35 µM. AID 651739, 2012. T. cruzi beta-gal in NIH3T3, GalScreen luminescence, 90 h;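 active = mean replicate inhibition above about 95% and at least 55% of replicates individually reaching it, limit read from the data; inconclusive = only one of the two criteria is met; inactive = neither criterion is met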
# T cruzi growth-3: inhibitors of intracellular T. cruzi replication, confirmation, NIH3T3 host cells, beta-gal parasites, cherry-pick, set 2. shares compounds with T cruzi growth-1. T. cruzi beta-gal in NIH3T3, GalScreen luminescence, 90 h. inhibition, % at 2.09 µM. 5,600 tested, 21% active;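 active = mean inhibition above about 95%, with at least 55% of replicates also reaching it, limit read from the data; inconclusive = meets just one of the two conditions; inactive = meets neither condition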;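 also: plate controls were neutral control median for no effect and positive control median for full effect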
# 3T3 cytotox: cytotoxicity in mouse NIH/3T3 fibroblasts, confirmation, cytotoxicity control for T. cruzi proliferation inhibitor project, cell-based, cherry-pick, single point. shares compounds with T cruzi growth-1. NIH/3T3 viability, CellTiter-Glo ATP luminescence, 90 h. cytotoxicity (signal decrease), % at 8.35 µM. 5,600 tested, 14% active;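 active = mean signal decrease across replicates above about 35% based on untreated-well scatter, with enough replicates individually passing, limit read from the data; inconclusive = no rule stated though some were filed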;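 also: 0% = median of neutral control wells and 100% = median of positive control wells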
# NIH3T3 tox 2: NIH/3T3 fibroblast cytotoxicity, confirmation, cytotoxicity control, cell-based, cherry-pick, single point, set 2. shares compounds with T cruzi growth-1. NIH/3T3 viability, CellTiter-Glo ATP luminescence, 90 h. inhibition, % at 24.9 µM. 5,600 tested, 56% active;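 active = mean loss of cell viability signal at or above a set limit, and enough replicates individually reaching it; inconclusive = meets only the mean limit or only the replicate share; inactive = meets neither condition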;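 also: 0% = median of neutral control wells and 100% = median of positive control wells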
# The depositor's hits bear a star; ? = inconclusive; . = no result shown. Only some compounds are listed: those with a hit (about 6.7% of all), similar ones and a draw of the others.
SMILES,T cruzi growth-1,Pf Dd2 growth,C diff growth,T cruzi growth-2,T cruzi growth-3,3T3 cytotox,NIH3T3 tox 2
CO[C@H]1CN(C)C(=O)c2ccc(NS(=O)(=O)c3ccccc3)cc2OC[C@@H](C)N(Cc2nccs2)C[C@H]1C,5,-23,-5,.,.,.,.
O=C(N[C@@H]1CC[C@H](CCNC(=O)C2CCCC2)O[C@H]1CO)c1ccccn1,.,3,-2,.,.,.,.
C[C@@H]1CN([C@@H](C)CO)C(=O)c2cc(NC(=O)NC3CCCCC3)ccc2O[C@@H](C)CCCCO[C@@H]1CN(C)C(=O)Cc1ccccc1,29,-32,-17,.,.,.,.
C[C@@H]1CN([C@@H](C)CO)C(=O)c2cc(C#CCN(C)C)cnc2O[C@H]1CN(C)Cc1ccc(C(=O)O)cc1,-34,5,-1,.,.,.,.
COc1ccccc1-c1ccc2c(c1)O[C@@H](CN(C)S(=O)(=O)c1ccccc1)[C@H](C)CN([C@@H](C)CO)S2(=O)=O,98*,?,5,104*,92,47*,38*
O=C(C[C@H]1C[C@@H]2c3cc(NC(=O)NC4CCCC4)ccc3O[C@@H]2[C@H](CO)O1)NCc1ccccc1,52,-74,.,.,.,.,.
N#C[C@H]1[C@H](c2ccc(C3=CCCCC3)cc2)[C@H](CO)N1C(=O)NC1CCCCC1,101*,20,-25,97*,101*,10,69*
C[C@@H]1CN([C@H](C)CO)C(=O)c2cc(NC(=O)NC3CCCCC3)ccc2O[C@H]1CN(C)Cc1ccc(Cl)c(Cl)c1,93*,-4,3,106*,-22,20,13
N#C[C@@H]1[C@H](c2ccc(-c3cncnc3)cc2)[C@H](CO)N1C(=O)C1CCC1,101*,10,-9,28,-66,-13,-18
C/C=C/c1ccc2c(c1)O[C@@H](CN(C)Cc1ccccc1)[C@@H](C)CN([C@@H](C)CO)S2(=O)=O,37,-17,1,.,.,.,.
CN1C(=O)c2cc(NC(=O)c3ccc(F)c(F)c3)ccc2OC[C@@H]2O[C@H](CC(=O)N[C@H]3CCN(Cc4ccccc4)C3)CC[C@@H]21,104*,.,-15,104*,82,0,32*
COCC(=O)Nc1ccc2c(c1)C(=O)N(C)C[C@@H](OC)[C@@H](C)CN(Cc1ccncc1)[C@@H](C)CO2,98*,0,.,61,-26,6,11
C[C@H]1CN([C@@H](C)CO)S(=O)(=O)c2ccc(-c3ccncc3)cc2O[C@H]1CN(C)C(=O)Nc1ccc(C(F)(F)F)cc1,74,-7,8,.,.,.,.
O=C(C[C@@H]1C=C[C@H](NS(=O)(=O)c2ccc(F)cc2)[C@@H](CO)O1)N1CCC(Cc2ccccc2)CC1,52,-7,-9,.,.,.,.
Cc1cccc(-c2ccc([C@H]3[C@H]4CN(C(=O)c5ccc6c(c5)OCO6)CCCCN4[C@H]3CO)cc2)c1,116*,-41,-4,105*,57,31,106*
CN(C)CC(=O)N[C@@H]1C=C[C@@H](CC(=O)NCc2ccc(Cl)cc2)O[C@H]1CO,-7,4,-2,.,.,.,.
C[C@@H]1CN([C@@H](C)CO)C(=O)c2cc(NC(=O)Cc3cn(C)c4ccccc34)ccc2O[C@@H]1CN(C)Cc1ccc(C(=O)Nc2ccccc2N)cc1,-25,-69,.,.,.,.,.
C[C@@H]1CN([C@H](C)CO)C(=O)c2cc(/C=C/c3ccccc3)cnc2O[C@H]1CN(C)C(=O)c1cnccn1,.,-14,-4,.,.,.,.
COc1ccc(C#Cc2ccc([C@H]3[C@@H](CO)N4CCCCN(C(=O)Nc5ccc(F)cc5)C[C@@H]34)cc2)cc1,107*,6,-16,104*,104*,14,24
C[C@@H]1CCCCO[C@@H](CN(C)C(=O)Nc2ccc(C(F)(F)F)cc2)[C@H](C)CN([C@@H](C)CO)C(=O)c2cc(NS(=O)(=O)c3ccccc3)ccc2O1,?,-17,7,96*,113*,15,14
C[C@H]1CN([C@@H](C)CO)C(=O)Cc2cc(NC(=O)C3CC3)ccc2O[C@@H]1CN(C)Cc1ccc(Cl)c(Cl)c1,60,-9,2,.,.,.,.
COc1ccccc1NC(=O)N1CCCCN2[C@@H](CO)[C@H](c3ccc(C#CC4CC4)cc3)[C@@H]2C1,.,-79,29,.,.,.,.
O=C(C1CCCCC1)N1CC[C@@H]2[C@@H](CO)Nc3ccc(C#Cc4ccc(F)cc4)cc3[C@@H]21,.,-70,42,.,.,.,.
CCNC(=O)[C@H]1[C@H](CO)[C@H]2Cn3c(ccc(-c4ccccc4)c3=O)[C@H]2N1Cc1ccccc1,52,-32,-1,.,.,.,.
C[C@@H]1CN([C@H](C)CO)C(=O)c2cc(/C=C/c3ccccc3)cnc2O[C@H]1CN(C)Cc1ccccc1F,87*,-49,20,103*,?,10,103*
C[C@@H]1CCCCO[C@@H](CN(C)C(=O)Nc2ccc(F)cc2)[C@H](C)CN([C@H](C)CO)C(=O)c2cc(NC(=O)Nc3ccc(F)cc3)ccc2O1,.,-27,.,.,.,.,.
O=S(=O)(NC[C@@H]1CC[C@H]2[C@H](CN2Cc2cccc(-c3ccccn3)c2)O1)c1ccccc1,.,18,-1,.,.,.,.
CCCC#Cc1ccc2c(c1)O[C@@H](CN(C)Cc1cncnc1)[C@@H](C)CN([C@@H](C)CO)S2(=O)=O,44,-10,3,.,.,.,.

# Assay outcomes deposited in PubChem BioAssay by Broad Institute.
